Measured values taken from PubChem BioAssay.

System: Neuregulin-1 EGF-like domain
Assay: small molecules binding NRG1 EGF domain – biochemical, small-molecule microarray, 635 nm fluorescence, primary screen (AID 1081);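 also: binding of the protein to compounds printed on small-molecule microarray slides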
Conditions: higher = more signal

Compound	composite z-score
C[C@]1(C(=O)NCCN2CCOCC2)c2ccccc2C(=O)N(Cc2ccc(OC(F)(F)F)cc2)[C@H]1c1ccc(CO)cc1	1.02
[N-]=[N+]=Nc1ccccc1[C@@H]1OC(c2ccc(OCCCO)cc2)=N[C@]1(CCS(=O)(=O)c1ccccc1)C(=O)NCCN1CCOCC1	1.25
CC(C)CN1C(=O)[C@@]2(Cc3ccccc31)c1ccccc1C(=O)N(Cc1ccccc1C(F)(F)F)[C@H]2c1ccc(CO)cc1	-1.12
C=CC[C@]1(C(=O)N(C)C)N=C(c2ccc(OCCCO)cc2)O[C@H]1c1ccccc1N=[N+]=[N-]	1.2
COc1cc2c(cc1OC)CN(C(=O)[C@H]1[C@@H]3C(=O)O[C@@H](c4ccccc4)[C@@H](c4ccccc4)N3[C@@H](c3ccc(OCCO)cc3)[C@]13C(=O)Nc1ccc(C#CC4(O)CCCCCC4)cc13)CC2	1.32
COCCCNC(=O)[C@@H]1c2ccccc2C(=O)N(Cc2ccccc2C(F)(F)F)[C@H]1c1ccc(CO)cc1	1.16
C=CC[C@]12N=C(c3ccc(OCCCO)cc3)O[C@H]1c1ccccc1N(C)C2=O	1.22
CCCC[C@@H]1C[C@H]1[C@@H](NC(=O)c1cccnc1)c1ccc(-c2ccccc2)cc1	-0.655
C[C@@H]1ON(c2ccc(C(=O)OC(C)(C)C)cc2)[C@H](c2ccc(Br)cc2)[C@H]1C(=O)N1C(=O)OC[C@H]1Cc1ccccc1	1.11
CC(C)CCC[C@@H](C)[C@H]1CC[C@@]2(C)C3=C(CC[C@]12C)[C@@]1(C)CC[C@H](OC(=O)c2ccc(Br)cc2)C(C)(C)C1CC3 (stereo partly specified)	0.439
COc1cc2c(cc1O)C(C)N(Cc1cc3c(cc1Br)OCO3)CC2 (stereo unspecified)	1.5
COc1c(C)cc(-c2cc3c(c(Cc4ccccc4)n2)[Si](C(C)C)(C(C)C)OC3)cc1C	-0.588
CN(C)CCCN1C(=O)[C@@]2(c3ccc([N+](=O)[O-])cc3)CC(=O)N(CC34CC5CC(CC(C5)C3)C4)[C@@H]2c2ccc(CO)cc21	0.72
CO[C@H]1O[C@H](CO)[C@@H](OC(=O)Nc2ccc(C(F)(F)F)cc2)[C@H](OC(=O)Nc2ccc3c(c2)OCO3)[C@H]1OC(=O)Nc1ccc2c(c1)OCO2	1.3
NC(=O)NCC#Cc1ccc2c(c1)[C@]1(C(=O)N2)[C@H](C(=O)Nc2nc3ccccc3s2)[C@H]2C(=O)O[C@H](c3ccccc3)[C@H](c3ccccc3)N2[C@@H]1c1ccc(O)cc1	-0.15
COCCOC(=O)N1C(=O)[C@@]2(c3cc(C#CC4(O)CCCCCC4)ccc31)[C@H](C(=O)N1CCCCCCC1)[C@H]1C(=O)O[C@H](c3ccccc3)[C@H](c3ccccc3)N1[C@@H]2c1ccc(OCCO)cc1	1.24
COC(=O)[C@@]1(Cc2ccccc2)[C@H]2c3cc(C(=O)N4CCCC4)[nH]c3C[C@H]2CN1C(=O)c1ccccc1	0.664
CCOC(=O)[C@H]1C/C=C/C[C@H](C(=O)OCC)C(=O)O[C@H]2[C@@H](OC)O[C@H](CO)[C@@H](OC(=O)CCc3ccccc3)[C@@H]2OC1=O	-0.0615
Cc1ccc(F)cc1S(=O)(=O)N[C@@H]1CCN(Cc2ccc(OC(C)C)cc2)C1	0.288
COCCOC(=O)N1C(=O)[C@@]2(c3cc(C#CC4=CCCCC4)ccc31)[C@H](C(=O)N1CCN(c3ncccn3)CC1)[C@H]1C(=O)O[C@H](c3ccccc3)[C@H](c3ccccc3)N1[C@@H]2c1ccc(O)cc1	1.24
COC(=O)C1(Cc2ccccc2)C=C2C(=C(C(C)C)C(=O)C2C)CN1 (stereo unspecified)	0.853
O=C1O[C@H](c2ccccc2)[C@H](c2ccccc2)N2[C@H]1[C@@H](C(=O)O)[C@]1(C(=O)Nc3ccccc31)[C@H]2c1ccc(O)cc1	0.771
COc1ccc(NC(=O)O[C@H]2[C@H](OC(=O)Nc3ccc4c(c3)OCO4)[C@@H](OC(=O)Nc3ccc4c(c3)OCO4)[C@@H](OC)O[C@@H]2CO)cc1	1.2
COc1c(C)cc(-c2cc3c(c(-c4ccccc4)n2)[Si](C(C)C)(C(C)C)OC3)cc1C	-1.15
C[C@@H](OCc1ccccc1)C1NC(=O)[C@@]23C(=O)N[C@@H](Cc4ccccc4)C2[C@H](C)[C@@]2(C)O[C@H]2C3/C=C/C/C=C\CNC(=O)CNC1=O (stereo partly specified)	-0.002
COc1ccc([Si](C)(C)[C@@H]2[C@@H](CC(=O)N3CCC[C@H]3CO)O[C@]3(C(=O)N(Cc4ccc(N5C(=O)c6cccc7cccc5c67)cc4)c4ccccc43)[C@H]2C)cc1	0.976
